Where “and” joins values, the source holds several entries; their conditions need not be identical. Equal values may be shown once. Results filed as inconclusive are left out. Calls of active or inactive are those of the source. Calls follow the shape of the dose curve; as a rule, active = well fitted curve in the direction sought with a large enough effect in the repeat runs; inconclusive = weak or mixed curves; inactive = no such curve, though single readings can be large; an effect the other way counts as inactive or inconclusive.
Key:
[1] = A CellTox Green Cytotoxicity Assay to monitor cytotoxicity in HepG2 cells - 32 hour (AID 1224883); also: nearly all actives have a fitted effect of over 50% in size; also: potency is read from the fitted curve at half-maximal effect
Method in brief: (§1)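 Continuous culture of HepG2 cells with a membrane-impermeant DNA dye; rising fluorescence marks dead cells. Compound exposure lasted up to 40 h at 37 C, with reads every 8 h from 0 h.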

[2] = qHTS RealTime-Glo MT Cell Viability Assay in HEK293 cells - 24 hour (AID 1224886); also: nearly all actives have a fitted effect of over 50% in size; also: potency is read from the fitted curve at half-maximal effect; as to activity change, negative = cytotoxicity: top concentration of the series differs between compounds
Method in brief: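 Nonlytic real-time viability readout: viable cells convert prosubstrate to NanoLuc substrate, giving luminescence proportional to live cell number. HEK293, 600 cells/well, compound added after 5 h, continuous culture at 37 C.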

[3] = qHTS RealTime-Glo MT Cell Viability Assay in HEK293 cells - 8 hour (AID 1224887); also: nearly all actives have a fitted effect of over 50% in size; also: potency is read from the fitted curve at half-maximal effect; as to activity change, negative = cytotoxicity: top concentration of the series differs between compounds
Method in brief: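 qHTS format; HEK293 cells with NanoLuc/prosubstrate reagent, 37 C/5% CO2 for 5 h pre-dosing; compounds 23 nL in DMSO; luminescence at each time point reflects viable cells.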

[4] = qHTS RealTime-Glo MT Cell Viability Assay in HepG2 cells - 0 hour (AID 1224889); also: nearly all actives have a fitted effect of over 50% in size
Method in brief: (§2)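 Luminescence read-out: viable HepG2 cells reduce a prosubstrate to a NanoLuc substrate, giving a signal proportional to live cell number. Reads taken at 0, 8, 16, 24, 32 and 40 h of compound exposure at 37 C.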

[5] = A CellTox Green Cytotoxicity Assay to monitor cytotoxicity in HEK293 cells - 8 hour (AID 1224884); also: nearly all actives have a fitted effect of over 35% in size; also: potency is read from the fitted curve at half-maximal effect
Method in brief: (§3)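 Each value comes from one timepoint of a single continuous run in which HEK293 cells with CellTox Green were exposed to compound for up to 40 h at 37 C, dye fluorescence rising with cell death.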

[6] = qHTS RealTime-Glo MT Cell Viability Assay in HepG2 cells - 16 hour (AID 1224885); also: nearly all actives have a fitted effect of over 50% in size; also: potency is read from the fitted curve at half-maximal effect
Method in brief: as §2

[7] = A CellTox Green Cytotoxicity Assay to monitor cytotoxicity in HEK293 cells - 16 hour (AID 1224888); also: nearly all actives have a fitted effect of over 35% in size; also: potency is read from the fitted curve at half-maximal effect
Method in brief: as §3

[8] = A CellTox Green Cytotoxicity Assay to monitor cytotoxicity in HepG2 cells - 8 hour (AID 1224890); also: nearly all actives have a fitted effect of over 45% in size; also: potency is read from the fitted curve at half-maximal effect
Method in brief: as §1

[9] = qHTS assay to identify small molecule antagonists of the estrogen receptor alpha (ER-alpha) signaling pathway using the BG1 cell line in the presence of 0.1 nM 17-beta-estradiol - cell viability counter screen (AID 1259241); also: nearly all actives have a fitted effect of over 40% in size; also: potency is read from the fitted curve at half-maximal effect
Method in brief: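 Cells were plated and left 24 hr, compounds in DMSO were pinned in, 17beta-estradiol was added to 0.1 nM final, and after 22 hr CellTiter-Fluor reagent was added for 30 min before fluorescence was read.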

[10] = qHTS assay to identify small molecule antagonists of the androgen receptor (AR) signaling pathway using the MDA cell line in the presence of 0.5 nM R1881 - cell viability counter screen (AID 1259242); also: nearly all actives have a fitted effect of over 45% in size; also: potency is read from the fitted curve at half-maximal effect
Method in brief: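 Fluorescence from CellTiter-Fluor, which reports protease activity of live cells, was read 30 min after reagent addition to MDA-kb2 cells that had been incubated 16 hr with compound and 0.5 nM R1881.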
% is scaled to controls: 0 for no effect and ±100 for the full control effect.

Nc1ccc2cc3ccc(N)cc3nc2c1
active: Potency [1] 49 µM and 21.3 µM | Potency [2] 2.45 µM and 3.01 µM | Potency [3] 24.5 µM
inactive: Potency [4]

c1ccc2c(c1)CCC2
inactive: Potency [5] | Potency [6] | Potency [2] | Potency [3] | Potency [7] | Potency [4] | Potency [8] | Potency [9] | Potency [10]

CCCC(C)CCC(C)=O (configuration not stated)
inactive: Potency [5] | Potency [6] | Potency [2] | Potency [3] | Potency [7] | Potency [4] | Potency [8] | Potency [9] | Potency [10]

C/C=C/C=N/NC(=O)c1ccncc1
inactive: Potency [1] | Potency [3] | Potency [4] | Potency [8] | Potency [9] | Potency [10]

C=C/C=C/C=C/CCCCC
inactive: cytotoxicity increase [1] -4.15% [at 15.8 µM] | activity change, negative = cytotoxic [6] -10.1% [at 15.8 µM] | activity change, negative = cytotoxicity [2] 13% [at 15.8 µM] | activity change, negative = cytotoxicity [3] -1.22% [at 15.8 µM] | activity change, negative = cytotoxicity [4] -16.9% [at 15.8 µM] | cytotoxicity increase [8] -1.01% [at 15.8 µM] | activity change, negative = cytotoxicity [9] -4.24% [at 19 µM] | viability change, negative = cytotoxic [10] -0.871% [at 19 µM]

CC1(C)C(=O)N(CO)C(=O)N1CO
inactive: Potency [1] | Potency [6] | Potency [2] | Potency [3] | Potency [4] | Potency [8] | Potency [9] | Potency [10]

CCCCCCCCCCCCCOP(=O)(O)O
inactive: Potency [1] | Potency [6] | Potency [2] | Potency [7] | Potency [4] | Potency [8] | Potency [9] | Potency [10]

S=P(N1CC1)(N1CC1)N1CC1
inactive: Potency [1] | Potency [7] | Potency [9] | Potency [10]

NC1(c2ccc(-c3nc4ccn5c(=O)[nH]nc5c4cc3-c3ccccc3)cc2)CCC1
active: Potency [1] 26.8 µM | Potency [6] 23.9 µM | Potency [2] 3.01 µM | Potency [3] 10.7 µM | Potency [10] 33.5 µM
inactive: Potency [4] | Potency [8]

CC1=CCC(=O)O1
inactive: Potency [5] | Potency [6] | Potency [2] | Potency [3] | Potency [7] | Potency [4] | Potency [8] | Potency [9] | Potency [10]

COC(=O)CC(C)CCC=C(C)C (configuration not stated)
inactive: Potency [5] | Potency [6] | Potency [2] | Potency [3] | Potency [7] | Potency [4] | Potency [8] | Potency [9] | Potency [10]

CCCCCCCCCCCCOC(=O)c1cc(O)c(O)c(O)c1
active: Potency [1] 48.8 µM and 54.9 µM | Potency [6] 48.8 µM and 49 µM | Potency [2] 4.35 µM and 3.89 µM | Potency [3] 7.73 µM and 6.17 µM | Potency [8] 48.8 µM and 21.9 µM | Potency [10] 60.9 µM
inactive: Potency [4]

CCCCCCOc1cc(C)c(O)c(C)c1C
inactive: Potency [4] | Potency [9] | Potency [10]
active: Potency [1] 24.8 µM | Potency [2] 15.7 µM | Potency [7] 44.2 µM

CS(C)(=O)=O
inactive: Potency [1] | Potency [6] | Potency [2] | Potency [3] | Potency [4] | Potency [9] | Potency [10]

CC1=C(/C=C/C(C)=C/C=C/C(C)=C\C=O)C(C)(C)CCC1
inactive: Potency [1] | Potency [3] | Potency [4] | Potency [8] | Potency [9] | Potency [10]

Cc1ccc(CCn2c3c(c4cc(Cl)ccc42)CN(C)CC3)cn1
active: Potency [2] 9.52 µM
inactive: Potency [5] | Potency [6] | Potency [7] | Potency [8] | Potency [9] | Potency [10]

Cc1oc(-c2ccccc2)nc1CCOc1ccc(C[C@H](Nc2ccccc2C(=O)c2ccccc2)C(=O)O)cc1
inactive: Potency [5] | Potency [6] | Potency [2] | Potency [3] | Potency [7] | Potency [4] | Potency [8] | Potency [10]

NCCCC(O)(P(=O)(O)O)P(=O)(O)O
inactive: Potency [5] | Potency [6] | Potency [2] | Potency [3] | Potency [7] | Potency [4] | Potency [9] | Potency [10]

COc1cccc(CCc2ccccc2OCC(CN(C)C)OC(=O)CCC(=O)O)c1 (configuration not stated)
inactive: Potency [5] | Potency [6] | Potency [2] | Potency [7] | Potency [4] | Potency [8] | Potency [9] | Potency [10]

Clc1ccc(C(Cn2ccnc2)OCc2c(Cl)cccc2Cl)c(Cl)c1 (configuration not stated)
active: Potency [2] 16.9 µM
inactive: Potency [5] | Potency [6] | Potency [7] | Potency [9] | Potency [10]

CCC1(c2cnc[nH]2)Cc2ccccc2C1
inactive: Potency [5] | Potency [2] | Potency [3] | Potency [7] | Potency [4] | Potency [8]

CCCCCCCC/C=C\CCCCCCCC(=O)N(C)CC(=O)O
active: Potency [5] 38.9 µM
inactive: Potency [6] | Potency [4] | Potency [8] | Potency [9] | Potency [10]

CCCCCCC(C)OC(=O)COc1nc(F)c(Cl)c(N)c1Cl (configuration not stated)
inactive: Potency [5] | Potency [6] | Potency [7] | Potency [4] | Potency [9] | Potency [10]

CCC(C)c1cc([N+](=O)[O-])cc([N+](=O)[O-])c1OC(=O)OC(C)C (configuration not stated)
active: Potency [6] 49 µM | Potency [3] 49 µM | Potency [9] 38.6 µM
inactive: Potency [5] | Potency [4] | Potency [8]

CCCCCCCC(C)=O
inactive: Potency [5] | Potency [6] | Potency [2] | Potency [3] | Potency [7] | Potency [4] | Potency [8] | Potency [9] | Potency [10]

CCc1ccc(C)nc1
inactive: Potency [5] | Potency [6] | Potency [2] | Potency [3] | Potency [7] | Potency [4] | Potency [9] | Potency [10]

CCOB(OCC)OCC
inactive: Potency [5] | Potency [6] | Potency [7] | Potency [4] | Potency [8] | Potency [9] | Potency [10]
